# Screening data from PubChem.
# hgDAF-12 ag: H. glycines DAF-12 receptor agonists, primary screen, cell-based, luminescence, HEK293, GAL4 fusion, UAS-luciferase; HEK293 GAL4-hgDAF12 UAS-luciferase reporter, agonist luminescence; normalized to butyrate control; activation, % at 6.8 µM; hit rate 1.8% among 370,000;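 active means activation above a cutoff set at the mean of all screened compounds plus 3 SD, cut at about 10% in these data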;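 further: 0% = DMSO wells and 100% = sodium butyrate wells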
# ssDAF12 agonist: S. stercoralis DAF-12 nuclear receptor activators, primary screen, cell-based, luminescence, HEK293, GRIP1 co-expression, lit1-tk-luc | Nuclear hormone receptor DAF-12 (Strongyloides stercoralis) | HEK293 ssDAF-12/GRIP1 lit1-tk-luc reporter; % of 3 µM dafachronic acid response | AID 652126, 2013 | hit rate 1% among 370,000 | activation, % at 6.8 µM;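 active means activation above the mean over all tested compounds plus 3 SD, cut at about 0.9% in these data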;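 further: 0% = DMSO-only wells and 100% = 3 µM delta7-dafachronic acid wells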
# hcDAF12 agonist: H. contortus DAF-12 nuclear receptor activators, primary screen, cell-based, luminescence, HEK293, lit1-tk-luc reporter | hit rate 1.4% among 370,000 | HEK293 hcDAF-12 lit1-tk-luc reporter; 0% DMSO, 100% Δ7-dafachronic acid | activation, % at 6.8 µM;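 active means activation above the mean of all tested compounds plus 3 SD, cut at about 5.5% in these data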;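 further: 100% = response to 3 µM Δ7-dafachronic acid high control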
# DAX1 inh-1: DAX1 (NR0B1) inhibitors, primary screen, cell-based, HEK293, Gal4-DAX1, luciferase luminescence | hit rate 0.99% among 340,000 | HEK293 Gal4-DAX1 luciferase reporter | Nuclear receptor subfamily 0 group B member 1 (Homo sapiens), P51843 | AID 504766, 2011 | inhibition, % at 6.75 µM;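 active means inhibition above the mean over all tested compounds plus 3 SD, cut at about 4.2% in these data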;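 further: 0% = DAX1-transfected cells with DMSO and 100% = empty-vector control cells with DMSO; inhibition shows as a rise in luminescence from relieved DAX1 repression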
# Target sequence (P51843 207-470 limits assumed): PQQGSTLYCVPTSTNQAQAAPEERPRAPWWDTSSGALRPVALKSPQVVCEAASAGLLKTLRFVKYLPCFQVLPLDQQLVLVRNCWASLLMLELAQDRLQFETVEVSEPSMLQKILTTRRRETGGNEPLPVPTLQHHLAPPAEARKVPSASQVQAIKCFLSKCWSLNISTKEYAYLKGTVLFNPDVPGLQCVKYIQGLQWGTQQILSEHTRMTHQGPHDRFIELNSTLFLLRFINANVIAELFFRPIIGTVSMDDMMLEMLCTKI
# DAX1 inh-2: DAX1 (NR0B1) inhibitors on StAR promoter, primary screen, cell-based, luminescence, SF-1 (NR5A1), full-length DAX-1 | HEK293T StAR-luciferase reporter, SF-1/DAX-1 repression relief | inhibition, % at 6.8 µM | hit rate 1.1% among 370,000 | AID 652010, 2013;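 active means inhibition above the mean over all tested compounds plus 3 SD, cut at about 3.6% in these data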;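 further: 0% = DAX-1 cells with DMSO and 100% = cells lacking DAX-1 with DMSO; higher inhibition means more luminescence from relief of DAX-1 repression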
# * hit, by the source's call; / = no result given. In the library only some 4.1% were active in any assay of this set; here they are far more common.
SMILES,hgDAF-12 ag,ssDAF12 agonist,hcDAF12 agonist,DAX1 inh-1,DAX1 inh-2
CC/C(C)=N/N1C(=O)c2ccccc2NC1(C)CC (stereo unspecified),7,-1,1,6.2*,0
c1cncc(-c2nc(-c3ccco3)cs2)c1,3,0,-1,0,0
Cc1cc(C(=O)O[C@@H]2CCC[C@@]3(C(=O)N(Cc4ccccc4)c4ccccc43)[C@H]2NC(=O)CCc2ccccc2)no1,-1,-2,-2,/,0
CCOc1cc(/C=N/n2cnnc2)ccc1O,0,-1,6.5*,0,0
Cc1cc2c(cc1C)NC(=O)CC(C(F)(F)C(F)(F)C(F)(F)F)=N2,2,-1,-2,4.7*,0
O=C(Nc1ccc(Cl)cc1C(F)(F)F)c1ccccc1Cl,4,-1,-3,0,0
COc1ccc(CNS(=O)(=O)c2cc3c(cc2Br)CC(C)N3C(C)=O)cc1 (stereo unspecified),-2,-1,-1,/,-1
COc1ccc(/C=C/C(=O)Nc2cc(C)nn2-c2nc3ccccc3n2Cc2cccc([N+](=O)[O-])c2)cc1,3,1.0*,4,2,2
O=C(Nc1ccccc1)Nc1ccccn1,5,-1,3,1,2
Cc1ccc(-n2nnc(-c3cccnc3Cl)n2)cc1,12*,0,4,1,2
Cc1cc(C)c2[nH]c(O)c(N=NC3=NC(=O)CS3)c2c1,0,0,-2,4.3*,0
COc1ccc2c(c1)[C@@]1(NCCc3c1[nH]c1ccc(OC)cc31)C(=O)N2C,-2,0,2,/,2
CC(O)CNC(=O)Cc1cc(=O)[nH]c(=O)[nH]1 (stereo unspecified),0,-1,-1,3,0
Cc1ccc(Cn2cc(/C=N/Nc3ccc([N+](=O)[O-])cn3)c3ccccc32)cc1,6,-1,3,3,0
CCOC(=O)C1CCCN(CC(=O)c2c[nH]c3ccc(C)cc23)C1 (stereo unspecified),2,1.3*,2,/,0
Cc1cc(-c2n[nH]c(=S)o2)c(C)n1-c1ccccc1,7,0,5,/,4.0*
CC(C)N1CCN(Cc2cc3ccccc3[nH]2)CC1CCO (stereo unspecified),4,1.1*,3,1,0
CCCN(CC1CC1)C(=O)CN1C(=O)C2CCCCN2C(=O)c2ccccc21 (stereo unspecified),1,-2,-3,/,-1
Clc1cccc(-c2nc3c4ccccc4ccn3c2Cc2ccsc2)c1,10,3.3*,6.0*,/,2
O=C(CSc1nc2ccccc2[nH]1)c1ccc2c(c1)OCO2,5,-1,-1,6.0*,0
O=C(NCc1cccc(F)c1)Nc1nnc([C@H]2C[C@H](O)[C@@H](CO)O2)s1,-1,-1,1,/,-1
COC(=O)C1Cc2c([nH]c3ccccc23)CN1 (stereo unspecified),0,0,-2,0,-1
Cc1ccc(OCCCN2CCOCC2)c([N+](=O)[O-])c1,13*,-1,5,3,2
O=[N+]([O-])c1cccc2[nH]c(CNc3nc(N4CCOCC4)nc4c3ncn4-c3ccsc3)nc12,-10,-2,-6,/,/
Cc1ccc(C(=O)Nc2ccc(Cl)cn2)cc1,12*,0,3,-2,2
COc1ccc(S(=O)(=O)N(C)C[C@@H]2OCc3cn(nn3)CCCC(=O)N([C@H](C)CO)C[C@H]2C)cc1,0,-1,1,/,3.7*
COC(=O)c1ccc(OC)c(OC)c1Cl,0,-2,-1,1,0
CCN(c1ccccc1)S(=O)(=O)c1cccc(C(=O)OCC(=O)c2c(N)n(C)c(=O)n(C)c2=O)c1,1,-1,-1,0,-2
CCOc1cc2c(cc1OCC)C(c1ccc(F)cc1)NCC2 (stereo unspecified),0,0,-1,0,0
O=C(Nc1nc(-c2cccs2)cs1)c1ccc([N+](=O)[O-])o1,0,2.0*,4,1,-2
